From ChEMBL document CHEMBL1961873, “Compounds: GSK PKIS; Assays: Nanosyn kinase panel” (2012)

Assays:
[1] = molecular target: Tyrosine-protein kinase Fer (Homo sapiens) (UniProt P16591); settings: at 1 µM
[2] = molecular target: Tyrosine-protein kinase Fes/Fps (Homo sapiens) (UniProt P07332); settings: at 0.1 µM
[3] = molecular target: Tyrosine-protein kinase Fes/Fps (Homo sapiens) (UniProt P07332); settings: at 1 µM
[4] = molecular target: Fibroblast growth factor receptor 1 (Homo sapiens) (UniProt P11362); settings: at 0.1 µM
[5] = molecular target: Fibroblast growth factor receptor 1 (Homo sapiens) (UniProt P11362); settings: at 1 µM
[6] = molecular target: Fibroblast growth factor receptor 2 (Homo sapiens) (UniProt P21802); settings: at 0.1 µM
Fibroblast growth factor receptor 2 (Homo sapiens), sequence (P21802 22-821 limits assumed): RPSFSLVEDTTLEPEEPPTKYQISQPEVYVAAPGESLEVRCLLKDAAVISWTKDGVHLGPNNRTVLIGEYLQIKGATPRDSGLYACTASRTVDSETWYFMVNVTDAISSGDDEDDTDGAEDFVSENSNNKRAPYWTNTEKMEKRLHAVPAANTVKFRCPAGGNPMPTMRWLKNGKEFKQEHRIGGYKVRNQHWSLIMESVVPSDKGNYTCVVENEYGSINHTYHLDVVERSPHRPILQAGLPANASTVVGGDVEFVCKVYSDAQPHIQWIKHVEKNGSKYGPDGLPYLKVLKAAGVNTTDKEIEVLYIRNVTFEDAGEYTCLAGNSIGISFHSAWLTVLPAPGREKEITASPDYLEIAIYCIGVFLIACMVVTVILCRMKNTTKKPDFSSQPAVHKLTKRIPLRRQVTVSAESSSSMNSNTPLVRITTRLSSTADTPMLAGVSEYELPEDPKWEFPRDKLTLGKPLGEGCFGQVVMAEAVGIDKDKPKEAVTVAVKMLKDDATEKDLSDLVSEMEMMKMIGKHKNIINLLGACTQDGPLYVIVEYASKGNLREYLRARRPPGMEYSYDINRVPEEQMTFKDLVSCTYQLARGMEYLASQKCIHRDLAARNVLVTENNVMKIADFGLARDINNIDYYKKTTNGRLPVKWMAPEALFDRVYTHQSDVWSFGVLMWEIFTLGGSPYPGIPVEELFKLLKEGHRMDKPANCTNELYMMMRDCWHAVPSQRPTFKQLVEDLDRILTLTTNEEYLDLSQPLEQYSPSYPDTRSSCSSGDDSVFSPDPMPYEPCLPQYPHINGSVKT

[7] = molecular target: Fibroblast growth factor receptor 2 (Homo sapiens) (UniProt P21802); settings: at 1 µM
[8] = molecular target: Fibroblast growth factor receptor 3 (Homo sapiens) (UniProt P22607); settings: at 0.1 µM
Fibroblast growth factor receptor 3 (Homo sapiens), sequence (P22607 23-806 limits assumed): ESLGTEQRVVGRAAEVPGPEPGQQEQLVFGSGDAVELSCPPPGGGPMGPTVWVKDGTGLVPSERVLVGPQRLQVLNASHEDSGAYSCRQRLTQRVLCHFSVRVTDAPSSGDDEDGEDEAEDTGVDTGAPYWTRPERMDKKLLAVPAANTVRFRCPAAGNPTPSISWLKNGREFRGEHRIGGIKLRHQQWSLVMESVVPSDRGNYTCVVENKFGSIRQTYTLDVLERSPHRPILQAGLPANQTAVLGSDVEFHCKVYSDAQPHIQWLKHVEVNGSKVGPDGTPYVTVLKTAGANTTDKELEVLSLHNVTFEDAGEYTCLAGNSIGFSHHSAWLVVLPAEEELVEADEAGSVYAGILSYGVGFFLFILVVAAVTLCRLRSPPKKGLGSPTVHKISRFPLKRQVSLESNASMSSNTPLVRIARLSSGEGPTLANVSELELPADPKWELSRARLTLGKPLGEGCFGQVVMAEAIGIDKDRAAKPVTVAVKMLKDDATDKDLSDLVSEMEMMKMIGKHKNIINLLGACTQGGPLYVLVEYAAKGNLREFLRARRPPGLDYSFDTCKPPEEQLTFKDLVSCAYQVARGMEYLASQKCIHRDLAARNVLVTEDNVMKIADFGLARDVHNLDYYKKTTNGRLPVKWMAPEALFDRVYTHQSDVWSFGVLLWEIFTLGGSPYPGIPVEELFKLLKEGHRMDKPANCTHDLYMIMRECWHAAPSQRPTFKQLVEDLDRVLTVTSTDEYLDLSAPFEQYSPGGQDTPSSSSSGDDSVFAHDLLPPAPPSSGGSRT

[9] = molecular target: Fibroblast growth factor receptor 3 (Homo sapiens) (UniProt P22607); settings: at 1 µM
[10] = molecular target: Fibroblast growth factor receptor 4 (Homo sapiens) (UniProt P22455); settings: at 0.1 µM
Fibroblast growth factor receptor 4 (Homo sapiens), sequence (P22455 22-802 limits assumed): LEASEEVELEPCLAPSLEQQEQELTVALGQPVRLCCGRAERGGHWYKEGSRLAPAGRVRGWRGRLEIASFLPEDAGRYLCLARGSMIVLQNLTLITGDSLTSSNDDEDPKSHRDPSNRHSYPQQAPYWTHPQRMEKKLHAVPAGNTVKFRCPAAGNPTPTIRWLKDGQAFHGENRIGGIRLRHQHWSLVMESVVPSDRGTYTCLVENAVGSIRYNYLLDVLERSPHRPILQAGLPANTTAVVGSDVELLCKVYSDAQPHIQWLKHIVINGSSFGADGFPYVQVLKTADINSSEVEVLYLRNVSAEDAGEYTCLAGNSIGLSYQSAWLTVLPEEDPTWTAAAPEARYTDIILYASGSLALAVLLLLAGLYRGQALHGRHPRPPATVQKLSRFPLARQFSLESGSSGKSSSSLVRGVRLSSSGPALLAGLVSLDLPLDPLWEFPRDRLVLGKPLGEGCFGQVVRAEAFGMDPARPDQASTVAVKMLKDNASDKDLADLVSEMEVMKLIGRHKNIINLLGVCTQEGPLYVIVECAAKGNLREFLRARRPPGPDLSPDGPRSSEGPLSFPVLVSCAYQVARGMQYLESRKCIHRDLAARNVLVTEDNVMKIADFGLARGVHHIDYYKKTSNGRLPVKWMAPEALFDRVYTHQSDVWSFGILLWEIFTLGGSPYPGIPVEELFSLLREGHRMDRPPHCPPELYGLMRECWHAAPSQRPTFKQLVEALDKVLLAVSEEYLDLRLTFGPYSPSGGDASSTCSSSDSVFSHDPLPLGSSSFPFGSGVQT

[11] = molecular target: Fibroblast growth factor receptor 4 (Homo sapiens) (UniProt P22455); settings: at 1 µM
[12] = molecular target: Tyrosine-protein kinase Fgr (Homo sapiens) (UniProt P09769); settings: at 0.1 µM
Tyrosine-protein kinase Fgr (Homo sapiens), sequence (P09769 2-529 limits assumed): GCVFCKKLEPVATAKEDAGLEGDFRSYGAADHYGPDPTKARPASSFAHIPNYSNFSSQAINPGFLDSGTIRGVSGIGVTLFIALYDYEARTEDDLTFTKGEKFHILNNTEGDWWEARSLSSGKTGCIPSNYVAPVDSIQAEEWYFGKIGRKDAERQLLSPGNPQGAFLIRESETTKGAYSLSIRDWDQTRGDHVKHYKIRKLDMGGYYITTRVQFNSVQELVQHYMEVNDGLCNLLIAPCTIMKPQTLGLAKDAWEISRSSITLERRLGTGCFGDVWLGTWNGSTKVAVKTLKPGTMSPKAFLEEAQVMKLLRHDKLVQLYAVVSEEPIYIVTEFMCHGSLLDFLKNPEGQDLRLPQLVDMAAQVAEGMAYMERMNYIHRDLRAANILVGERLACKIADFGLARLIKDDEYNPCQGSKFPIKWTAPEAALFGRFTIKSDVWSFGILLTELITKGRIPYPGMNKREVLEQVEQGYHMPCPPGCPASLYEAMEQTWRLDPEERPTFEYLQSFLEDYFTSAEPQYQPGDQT

[13] = molecular target: Tyrosine-protein kinase Fgr (Homo sapiens) (UniProt P09769); settings: at 1 µM
[14] = molecular target: Vascular endothelial growth factor receptor 1 (Homo sapiens) (UniProt P17948); settings: at 0.1 µM
[15] = molecular target: Vascular endothelial growth factor receptor 1 (Homo sapiens) (UniProt P17948); settings: at 1 µM
[16] = molecular target: Receptor-type tyrosine-protein kinase FLT3 (Homo sapiens) (UniProt P36888); settings: at 0.1 µM
[17] = molecular target: Receptor-type tyrosine-protein kinase FLT3 (Homo sapiens) (UniProt P36888); settings: at 1 µM
[18] = test system: T1, Receptor-type tyrosine-protein kinase FLT3 (Homo sapiens), P36888 [D835Y]; settings: at 0.1 µM
T1 sequence (whole entry): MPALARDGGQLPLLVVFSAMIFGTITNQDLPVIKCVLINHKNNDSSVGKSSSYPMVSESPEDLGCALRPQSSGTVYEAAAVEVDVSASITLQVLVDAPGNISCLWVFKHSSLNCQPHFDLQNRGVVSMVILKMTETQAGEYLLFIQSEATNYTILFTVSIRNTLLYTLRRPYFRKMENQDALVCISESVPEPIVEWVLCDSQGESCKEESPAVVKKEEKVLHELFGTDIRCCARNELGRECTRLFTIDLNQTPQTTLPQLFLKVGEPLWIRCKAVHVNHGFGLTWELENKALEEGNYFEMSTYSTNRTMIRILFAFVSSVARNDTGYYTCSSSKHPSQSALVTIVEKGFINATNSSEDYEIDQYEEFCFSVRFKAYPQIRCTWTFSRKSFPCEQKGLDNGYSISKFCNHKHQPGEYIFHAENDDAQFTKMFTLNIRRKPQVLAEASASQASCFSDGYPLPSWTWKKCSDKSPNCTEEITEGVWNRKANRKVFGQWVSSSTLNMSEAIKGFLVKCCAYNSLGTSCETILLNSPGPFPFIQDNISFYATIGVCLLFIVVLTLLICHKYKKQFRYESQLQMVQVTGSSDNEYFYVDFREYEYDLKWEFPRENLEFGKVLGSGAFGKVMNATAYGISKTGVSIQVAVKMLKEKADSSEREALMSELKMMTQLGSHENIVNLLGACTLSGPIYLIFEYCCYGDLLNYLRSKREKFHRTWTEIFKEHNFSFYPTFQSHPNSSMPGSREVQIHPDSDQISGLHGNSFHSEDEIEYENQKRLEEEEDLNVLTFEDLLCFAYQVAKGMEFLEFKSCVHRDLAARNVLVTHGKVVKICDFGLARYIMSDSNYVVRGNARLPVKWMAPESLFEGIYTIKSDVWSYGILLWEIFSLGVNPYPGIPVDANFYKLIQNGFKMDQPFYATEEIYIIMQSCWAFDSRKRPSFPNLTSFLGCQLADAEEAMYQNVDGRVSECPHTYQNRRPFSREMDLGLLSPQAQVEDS

[19] = molecular target: Non-receptor tyrosine-protein kinase TYK2 (Homo sapiens) (UniProt P29597); settings: at 1 µM;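 also: values are mean percent inhibition of TYK2 kinase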
Non-receptor tyrosine-protein kinase TYK2 (Homo sapiens), sequence (P29597 whole entry): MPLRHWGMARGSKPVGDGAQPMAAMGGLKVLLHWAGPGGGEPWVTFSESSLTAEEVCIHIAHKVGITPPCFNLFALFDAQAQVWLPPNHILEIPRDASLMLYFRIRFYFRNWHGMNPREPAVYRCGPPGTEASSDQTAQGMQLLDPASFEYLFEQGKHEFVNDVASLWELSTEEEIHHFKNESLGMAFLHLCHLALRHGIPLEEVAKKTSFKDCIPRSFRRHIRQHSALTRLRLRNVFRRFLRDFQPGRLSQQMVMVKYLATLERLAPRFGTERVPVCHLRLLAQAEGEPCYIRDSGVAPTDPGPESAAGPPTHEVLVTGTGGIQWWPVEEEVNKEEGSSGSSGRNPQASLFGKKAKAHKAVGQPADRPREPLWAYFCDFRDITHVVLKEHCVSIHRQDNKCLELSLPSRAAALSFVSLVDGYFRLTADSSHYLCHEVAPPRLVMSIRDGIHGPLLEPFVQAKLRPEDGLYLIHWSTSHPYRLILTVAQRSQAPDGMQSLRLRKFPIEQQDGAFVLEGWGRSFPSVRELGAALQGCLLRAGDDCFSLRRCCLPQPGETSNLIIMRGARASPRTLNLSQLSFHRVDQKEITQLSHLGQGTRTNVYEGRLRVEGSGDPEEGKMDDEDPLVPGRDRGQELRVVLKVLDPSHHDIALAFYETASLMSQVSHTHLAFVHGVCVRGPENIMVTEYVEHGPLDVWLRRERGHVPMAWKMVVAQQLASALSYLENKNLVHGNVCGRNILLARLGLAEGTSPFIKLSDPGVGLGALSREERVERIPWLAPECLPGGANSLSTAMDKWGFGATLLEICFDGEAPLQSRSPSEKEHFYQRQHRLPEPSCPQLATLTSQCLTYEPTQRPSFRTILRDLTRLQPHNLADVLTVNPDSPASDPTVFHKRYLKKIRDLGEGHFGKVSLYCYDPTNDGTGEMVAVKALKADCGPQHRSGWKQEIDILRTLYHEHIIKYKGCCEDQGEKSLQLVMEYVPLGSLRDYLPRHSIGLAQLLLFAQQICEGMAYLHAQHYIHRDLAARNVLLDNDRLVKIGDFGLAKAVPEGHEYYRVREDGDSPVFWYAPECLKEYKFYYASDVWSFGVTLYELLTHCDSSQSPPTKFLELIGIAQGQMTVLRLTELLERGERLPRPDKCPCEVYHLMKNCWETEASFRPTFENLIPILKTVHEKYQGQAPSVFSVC

[20] = molecular target: T2, Tyrosine-protein kinase receptor TYRO3 (Homo sapiens) (UniProt Q06418); settings: at 0.1 µM;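 also: reported percentages are averaged inhibition values of TYRO3 kinase activity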
T2 sequence (whole entry): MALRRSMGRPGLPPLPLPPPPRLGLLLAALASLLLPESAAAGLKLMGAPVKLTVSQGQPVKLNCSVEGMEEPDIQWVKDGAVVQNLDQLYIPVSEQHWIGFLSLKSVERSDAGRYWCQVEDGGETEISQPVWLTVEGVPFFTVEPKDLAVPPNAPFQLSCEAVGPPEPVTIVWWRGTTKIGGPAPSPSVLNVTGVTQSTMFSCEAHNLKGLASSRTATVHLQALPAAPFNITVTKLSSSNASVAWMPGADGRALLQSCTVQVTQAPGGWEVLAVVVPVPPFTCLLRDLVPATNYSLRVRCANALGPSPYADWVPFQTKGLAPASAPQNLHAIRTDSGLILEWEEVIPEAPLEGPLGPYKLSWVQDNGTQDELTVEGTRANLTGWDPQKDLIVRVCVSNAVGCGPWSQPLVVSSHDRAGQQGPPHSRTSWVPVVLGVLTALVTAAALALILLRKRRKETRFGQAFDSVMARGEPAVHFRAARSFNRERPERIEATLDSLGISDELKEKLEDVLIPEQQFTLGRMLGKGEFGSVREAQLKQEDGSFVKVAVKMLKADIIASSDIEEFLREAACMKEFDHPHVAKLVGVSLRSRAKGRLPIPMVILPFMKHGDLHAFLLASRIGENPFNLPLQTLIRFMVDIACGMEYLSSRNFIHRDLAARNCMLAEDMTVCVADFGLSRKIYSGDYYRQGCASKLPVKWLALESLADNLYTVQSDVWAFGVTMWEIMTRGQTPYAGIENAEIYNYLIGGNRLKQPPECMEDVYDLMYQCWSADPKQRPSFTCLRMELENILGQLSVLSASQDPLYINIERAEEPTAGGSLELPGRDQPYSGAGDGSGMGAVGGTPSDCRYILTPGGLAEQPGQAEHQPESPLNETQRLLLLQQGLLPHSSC

Tyrosine-protein kinase Fes/Fps (Homo sapiens), sequence (P07332 whole entry): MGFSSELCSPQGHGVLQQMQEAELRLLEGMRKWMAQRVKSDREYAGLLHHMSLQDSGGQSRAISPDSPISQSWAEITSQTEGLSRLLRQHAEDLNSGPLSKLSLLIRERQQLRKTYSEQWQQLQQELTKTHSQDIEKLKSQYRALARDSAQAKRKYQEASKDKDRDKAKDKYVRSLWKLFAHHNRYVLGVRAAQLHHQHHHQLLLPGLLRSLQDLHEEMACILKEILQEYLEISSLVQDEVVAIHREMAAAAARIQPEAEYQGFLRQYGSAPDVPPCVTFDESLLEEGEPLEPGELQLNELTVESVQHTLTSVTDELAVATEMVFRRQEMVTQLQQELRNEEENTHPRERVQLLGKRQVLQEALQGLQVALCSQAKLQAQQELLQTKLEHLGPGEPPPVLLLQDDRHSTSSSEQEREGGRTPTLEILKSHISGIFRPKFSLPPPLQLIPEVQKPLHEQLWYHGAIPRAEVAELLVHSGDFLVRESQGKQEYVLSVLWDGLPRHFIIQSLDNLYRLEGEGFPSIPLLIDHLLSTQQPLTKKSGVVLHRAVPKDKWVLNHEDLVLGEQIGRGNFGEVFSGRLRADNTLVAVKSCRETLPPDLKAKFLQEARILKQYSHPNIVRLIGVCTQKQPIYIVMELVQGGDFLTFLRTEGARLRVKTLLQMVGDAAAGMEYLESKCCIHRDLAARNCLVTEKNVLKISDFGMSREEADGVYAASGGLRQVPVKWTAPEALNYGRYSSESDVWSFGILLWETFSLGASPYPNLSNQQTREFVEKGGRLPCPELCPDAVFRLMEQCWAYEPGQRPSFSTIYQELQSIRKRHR

SMILES	inhibition [1]	inhibition [2]	inhibition [3]	inhibition [4]	inhibition [5]	inhibition [6]	inhibition [7]	inhibition [8]	inhibition [9]	inhibition [10]	inhibition [11]	inhibition [12]	inhibition [13]	inhibition [14]	inhibition [15]	inhibition [16]	inhibition [17]	inhibition [18]	inhibition [19]	inhibition [20]
CN1CCN(CCCNc2nc3ccc(Oc4ccc(NC(=O)Nc5cc(C(F)(F)F)ccc5F)cc4)cc3[nH]2)CC1	3.71%	1.57%	1.53%	-4.14%	0.63%	-1.49%	1.51%	-0.95%	-0.55%	-2.64%	-0.18%	1.31%	8.15%	12.7%	40.7%	15%	61.2%	-5.77%	0.88%	1.94%
COc1cc2ncn(-c3cc(OCc4cccs4)c(C(N)=O)s3)c2cc1OC	12.9%	1.87%	1.21%	-3.02%	7.33%	1.75%	15.3%	1.72%	12.4%	-0.52%	1.23%	11.1%	13.7%	2.16%	10.3%	0.99%	4.24%	-6.36%	0.53%	2.86%
Fc1ccc(-c2nc3n(c2-c2ccncc2)CCS3)cc1	2.81%	2.58%	2.75%	-4.07%	1.42%	-0.33%	1.72%	2.38%	0.09%	-6.29%	-1.43%	3.23%	5.64%	0.95%	4.64%	2.5%	4.49%	4.1%	-3.88%	2.21%
COc1cc(Nc2ncc(-c3ccccc3)o2)cc(OC)c1OC	2.66%	0.68%	-1.45%	-3.33%	8.79%	4.47%	27%	1.69%	16.6%	-0.19%	1.36%	3.9%	29.4%	8.63%	–	61.7%	90.8%	14.2%	6.55%	-1.23%
c1ccc(-c2n[nH]cc2-c2ccnc(-c3ccc(OCCN4CCOCC4)cc3)c2)nc1	5.42%	0.55%	0.54%	3.52%	5.55%	4.12%	7.12%	3.61%	5.31%	4.68%	4.93%	4.14%	6.86%	3.88%	15.6%	-2.01%	1.37%	-0.15%	1.87%	-0.18%
NS(=O)(=O)c1ccc(N/N=C2\C(=O)Nc3ccc(C(=O)NCCCn4ccnc4)cc32)cc1	–	2.9%	3.18%	1.31%	4.32%	3.11%	8.85%	4.75%	5.37%	-9.93%	2.46%	5.97%	13.4%	0.63%	5.48%	3.35%	18.5%	2.34%	-1.72%	4.1%
O=C(Nc1n[nH]c2nc(-c3ccco3)ccc12)C1CC1	2.89%	1.02%	1.51%	2.13%	2.39%	-0.33%	5.26%	1.13%	3.83%	2.11%	2.6%	0.22%	4.92%	1.05%	7.88%	0.89%	9.22%	-0.89%	-1.09%	2.23%
COc1cccc(-n2cnc3c(N/N=C/c4ccncc4)ncnc32)c1	4.82%	-0.04%	-1.27%	-7.19%	-2.61%	-3.25%	10.7%	-3.58%	3.63%	-4.06%	-3.96%	6.79%	19%	-1.12%	1.4%	0.88%	6.95%	7.7%	3.46%	1.07%
COc1ccc2cc(-c3c(-c4ccncc4)nc(-c4ccc([S+](C)[O-])cc4C)n3C)ccc2c1 (configuration not stated)	3.2%	-0.52%	-1.2%	-0.12%	2.93%	-0.56%	2.09%	1.3%	3.02%	2.92%	2.85%	0.53%	4.65%	0.86%	5.84%	-0.09%	-1%	0.23%	0.94%	0.37%
CCc1cccc(CC)c1/C=C/c1cncc(C(=O)NC)c1	1.64%	2.16%	2.33%	5.4%	11.8%	5.9%	9.23%	6.74%	9.45%	-1.16%	0.35%	3.25%	11.7%	4.96%	2.13%	2.07%	4.49%	2.46%	-3.91%	1.2%
COC(=O)Nc1nc2ccc(Sc3ccc(NC(=O)Nc4cc(C(F)(F)F)ccc4F)cc3)cc2[nH]1	1.11%	0.33%	-0.58%	-1.07%	-3.15%	0.25%	4%	2.1%	2.77%	3.12%	-0.24%	1.66%	3.71%	4.5%	37.7%	4.87%	32.6%	–	0.01%	1.03%
O=C(Nc1n[nH]c2cc(-c3ccccc3)ccc12)C1CC1	5.6%	2.97%	2.53%	8.51%	2.95%	3.3%	7.98%	6.47%	5.96%	-0.91%	0.83%	1.51%	12.8%	3.64%	2.3%	0.48%	2.82%	-3.75%	-4.78%	3.71%
NC(=O)c1ccc(Oc2nccc(-c3c(-c4ccc(F)cc4)ncn3C3CCNCC3)n2)cc1	10.6%	4.82%	4.5%	5.23%	8.19%	11.3%	8.04%	11%	6.64%	5.18%	3.45%	1.87%	3.62%	0.89%	-0.43%	2.76%	4.78%	0.27%	-4.56%	2.41%
NS(=O)(=O)c1ccc(N/N=C2\C(=O)Nc3ccc(-c4cnco4)cc32)cc1	0.94%	0.3%	0.19%	-2.98%	2.6%	-0.2%	15.2%	-0.63%	10.1%	-3.55%	-2.44%	3.25%	12.9%	-0.89%	7.48%	5.93%	38.3%	22.6%	9.13%	2.48%
CCc1ccc(Oc2nccc(-c3c(-c4ccc(F)cc4)ncn3C3CCNCC3)n2)cc1	3.15%	3.41%	3.8%	7.59%	4.77%	9.05%	5.8%	7.97%	5%	7.02%	1.42%	2.39%	6.95%	2.69%	3.25%	5.16%	5.11%	-2.28%	-1.9%	1.15%
